About 360 (0.41%) of roughly 87,000 compounds were called active. The entries come from a sample that favours actives as a whole. A number with no mark means an inactive call. Rule as the data show it: active = cytotoxicity above about 50%; inactive = the rest.

Experimental findings from PubChem BioAssay AID620 (Sanford-Burnham Center for Chemical Genomics, 2007) are described below.

A short description of the assay: cytotoxicity in HT1080 fibrosarcoma cells, cell-based, fluorescence readout (AID 620).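 Also: cells exposed to compound overnight then 4 h with Alamar Blue; 0% = vehicle DMSO and 100% = killing control.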 As to conditions: HT1080 viability, at 10 µM, stronger effect = higher value.
For `CC(=O)Oc1ccc(C)cc1-n1nc2ccccc2n1`, the cytotoxicity is -18.3%.
For `O=C(Nc1ccc(N2CCN(C(=O)c3ccccc3)CC2)c(Cl)c1)c1ccco1` the value was -4.5%.
For `Cc1ccc2cc(-c3noc(C4CCCCC4)n3)c(=O)[nH]c2c1` the value was -0.9%.
For `COc1cccc(C(=O)NCC(=O)N2CCC(C)CC2)c1` the value was 7.2%; for `COc1ccc2cc3c(N)c(C(=O)N4CCCC4)sc3nc2c1`, 3.4%.
`O=C(CCl)N(c1ccccc1)c1c[nH]c2ccccc12`: the cytotoxicity is 71% (active).
Then `Cc1ccc2c(c1)c1c3n2CCN(C(=O)Cn2c(-c4ccccc4)noc2=O)C3CCC1` (centres undefined), with 4.8%; and `COc1ccccc1NS(=O)(=O)c1cc(Cl)ccc1OC`, with 16.4%.
Then `CCN(CC)c1ccc(NC(=O)c2cccc(OC)c2)c(C)c1`, with 16.9%; and `Cc1csc(NC(=O)c2cc3c(s2)CCC3)n1`, with 20.8%.
Then `COc1ccc(CNC(=O)Nc2ccc(C)cc2)cc1`, with -2.8%; and `CCOc1ccccc1NC(=O)CN(c1ccc(OC)cc1)S(=O)(=O)c1c(C)noc1C`, with 53.1% (active).
Regarding `O=C(CSc1nnc(COc2ccc(F)cc2)o1)N1c2ccccc2CCc2ccccc21`, the cytotoxicity was -8%.
Then `Cc1cc(C)c2nc(SCC(=O)N3CC(=O)Nc4ccccc43)c(C#N)cc2c1`, with 70.8% (active); and `CCn1ncc(C2=NOC(C(=O)NCCc3ccccc3)C2)c1C` (centres undefined), with 4.4%.
Then `CCOC(=O)C1=C(N)n2c(s/c(=C/c3ccccc3)c2=O)=C(C(=O)OCC)C1c1ccccc1` (centres undefined), with -1.6%; and `COC1=C(OC)c2ccccc2C(C(=O)O)N/C1=C(/C)Nc1ccncc1` (centres undefined), with -1%; and `Cc1cc(C)c2c(N)c(C(=O)NCc3ccco3)sc2n1`, with 10.7%.
With `Cc1oc2cc(O)cc(C)c2c(=O)c1-c1cnn(-c2ccccc2)c1`, the cytotoxicity is 33.9%.
With `CCC(Oc1ccccc1)C(=O)Nc1nnc(C)s1` (centres undefined), the cytotoxicity was -5.1%.
For `CCCc1nc2sc3ccccc3c(=O)c2c(=O)n1Cc1ccco1` the value was 21%.
For `CCN(CC)c1ccc(-c2nn3c(-c4n[nH]c5c4CCC5)nnc3s2)cc1` the value was 55.1% (active); for `COc1cccc(C(c2sc3nc(C)nn3c2O)N2CCc3ccccc3C2)c1` (centres undefined), -7.4%.
Then `O=C(O)CCc1ccc(-c2cccs2)n1CCC(=O)O`, with -6.8%; and `Cc1cc2nc(NC3=NCN(CCCN4CCOCC4)CN3)nc(C)c2cc1C`, with 4.7%.
Take `CCC1Oc2ccccc2N(CC(=O)NCCCN2CCOCC2)C1=O` (centres undefined): the cytotoxicity was -2.1%.
For `O=C(OCC(=O)N1CCc2ccccc21)c1cccnc1Cl` the value was -2.9%.
For `COc1ccc(S(=O)(=O)N2c3cc(Cl)ccc3Oc3nc4ccccc4nc32)cc1` the value was 70.2% (active); for `COc1ccc(CCNc2c(C)c(C)nc3ncnn23)cc1`, 17.9%; for `COC(=O)N1[C@H](C)C=C[C@]1(Cc1ccccc1)C(=O)OC`, -24.7%.
Then `CSc1ccc2c(c1)N(CCC1CCCCN1C)c1ccccc1S2` (centres undefined), with 82.9% (active); and `COC(=O)c1ccccc1NC(=O)CN(c1cc(OC)ccc1OC)S(C)(=O)=O`, with -6.6%; and `COc1ccc(C2C(C(C)=O)=C(O)C(=O)N2C)c(OC)c1` (centres undefined), with 5.8%.
With `CCCC(=O)N1CCN(c2ccc(NC(=O)c3cc4ccccc4o3)cc2Cl)CC1`, the cytotoxicity was 69.8% (active).
`COc1ccccc1-c1nnc2n1N=C(c1ccc(O)c(O)c1)CS2`: the cytotoxicity was 48%.
For `O=C(c1cc(-c2ccccc2)nc2ccccc12)N1CCN(c2ccccn2)CC1` the value was -0.4%; for `COc1cc(C)c(Cl)cc1S(=O)(=O)n1cnc(C)c1`, -1.4%; for `COc1ccccc1CC(=O)N1CCN(c2cccc(C(F)(F)F)c2)CC1`, -8.5%.
Take `CNc1cc(C)nc(-n2nc(C)cc2C)n1`: the cytotoxicity is 2.1%.
`COc1ccccc1OCCCn1cc(C#N)c2ccccc21`: the cytotoxicity is 76.4% (active).
For `O=C(NC1CCCCCC1)C1CCN(C(=O)Cc2ccccc2)CC1` the value was 3.1%; for `CCOC(=O)c1ccc2ncc(C(=O)OCC)c(NCc3ccco3)c2c1`, 1.9%; for `COC(=O)[C@H](CCSC)NC(=O)Nc1ccc(OC)c(Cl)c1`, -10.8%.
Then `CCOC(=O)c1cccc(NC(=O)CSc2nnc(-c3cccnc3)n2CC)c1`, with 12.7%; and `COC(=O)Nc1nc2ccc(Sc3ccccc3)cc2[nH]1`, with 62.2% (active); and `CCCCN(C(=O)CNC(=O)c1ccco1)C(C(=O)NC1CCCCC1)c1ccc(OC)cc1OC` (centres undefined), with -14.5%.
In the case of `O=C(Nc1ccc(CN2CCOCC2)cc1)c1cc2ccccc2o1`, the cytotoxicity was 8.9%.
`Cc1cc(NCCO)nc(-n2nc(C)cc2C)n1`: the cytotoxicity was -5.5%.
For `COc1cccc(C2c3c(-c4cc(Cl)c(C)cc4O)n[nH]c3C(=O)N2Cc2cccnc2)c1` (centres undefined) the value was -4.8%; for `CC(=O)Nc1cc(-c2ccc(Cl)cc2)nn1-c1ccccc1`, 1.4%; for `O=C(c1ccco1)N1CCN(C(=O)N2c3ccccc3Sc3ccccc32)CC1`, 60.9% (active).
Then `CCOC(=O)c1[nH]c(C)c(C(=O)N2CCc3ccccc32)c1C`, with 57.9% (active); and `COC(=O)CNC(=O)[C@@]1(C)C=C[C@@H](Cc2ccccc2)N1C(C)=O`, with -25%; and `CCc1cn([C@H]2C[C@H](O)[C@@H](CO)O2)c(=O)[nH]c1=O`, with -0.3%.
Turning to `CC(C)Oc1ccccc1C1CC(=O)Nc2cc3c(cc21)OCO3` (centres undefined), the cytotoxicity was 67.4% (active).
For `CCn1c(SCc2ccccc2)nnc1-c1ccc(S(=O)(=O)N2CCCCC2)cc1` the value was -8.1%; for `CSc1cc(-c2ccc(Cl)cc2)n(Cc2ccccc2)c(=O)c1C#N`, -8.7%; for `Cc1ccc(NC(=O)CN2CCCCCC2)c(Br)c1`, -14.9%.
For `COc1ccc2c(c1)C(C1=C(O)CC(C)(C)CC1=O)C1=C(CC(C)(C)CC1=O)O2` (centres undefined) the value was 10.3%; for `CCN(CC)S(=O)(=O)c1cccc(-c2nnc(SCC(=O)NC3CCCC3)n2N)c1`, -9.2%.
Then `O=C(CSCc1ccccc1)Nc1ccc(Cl)cn1`, with 20.2%; and `FC(F)(F)c1ccc(N2CCN(c3ncnc4c3nnn4Cc3ccccc3Cl)CC2)cc1`, with -17.6%.
On to `CC(C)=CCC/C(C)=C/CCC(C)NCCN1CCNCC1` (centres undefined), for which the cytotoxicity is 6.9%.
Then `O=S(=O)(Nc1ccc(-c2nc3cccnc3s2)cc1)c1cccs1`, with -6.8%; and `CC(SC(=S)N1CCOCC1)C(=O)O` (centres undefined), with 7.1%; and `Cc1cc(C(=O)COc2cccc(-n3cnnn3)c2)c(C)n1-c1ccccc1`, with 27%.
For `Cc1c(C(N)=O)sc2ncn(CC(=O)N3CCC(C)CC3)c(=O)c12` the value was 0.9%.
Take `CN(C)c1ccc(-c2nn3c(-c4ccccc4Cl)nnc3s2)cc1`: the cytotoxicity was 57.2% (active).
Then `Cc1cc(NC(=O)Nc2cc(C)nn2-c2ccccc2)n(-c2ccccc2)n1`, with 4.3%; and `CCOc1ccc2nc(NCCO)[nH]c2c1`, with -12%; and `Cc1nc(NC2=NCN(CCN3CCOCC3)CN2)nc2c(C)cccc12`, with 4.7%.
For `CC(C)(C)C(=O)/C(=C\c1ccc([N+](=O)[O-])cc1)n1cncn1` the value was 89% (active); for `O=C(Cn1nnc(-c2ccccc2NC(=O)c2cccs2)n1)Nc1ccccc1`, 0.3%.
Then `COc1ccc(C2=NOC(C(=O)NCc3cccs3)C2)cc1` (centres undefined), with 7.4%; and `Cc1nc2ccc(C(=O)c3ccccc3)cc2[nH]1`, with -6.6%.
For `CC1=NN(S(=O)(=O)c2ccc(F)cc2)C(=O)c2ccccc2O1`, the cytotoxicity was 0.4%.
Regarding `COc1ccc(OC)c(Nc2cc(-c3ccccc3)nc(N)n2)c1`, the cytotoxicity is 56.1% (active).
For `O=C(Nc1cc(C(F)(F)F)ccc1N1CCOCC1)c1c(F)c(F)c(F)c(F)c1F` the value was 1.3%.
For `Cc1onc(-c2ccccc2)c1C(=O)Nc1ccccc1N1CCOCC1` the value was 3.3%; for `CCN(Cc1ccccc1)S(=O)(=O)c1ccc(S(=O)(=O)N(Cc2ccccn2)Cc2ccco2)cc1`, 11.3%.
For `CCn1ncc(Br)c1C(=O)NC(C)c1ccccc1` (centres undefined) the value was 9%.
`c1ccc(Nc2ccccc2Nc2ccccn2)nc1`: the cytotoxicity is 0.4%.
With `CCn1c(SCC(=O)O)nnc1C1CCCCC1`, the cytotoxicity was 3.3%.
For `CCOC(=O)N1CCN(C(=O)c2ccccc2-c2ccccc2)CC1` the value was 58.5% (active).
Then `CO/N=C/NC(=O)Cc1cn(-c2ncc(C(F)(F)F)cc2Cl)c2ccccc12`, with 7.8%.
For `c1ccc(-c2nnc3sc(-c4cc5ccccc5o4)nn23)cc1` the value was -3.1%.
For the compound `CCCCN1Cc2cc(C(=O)c3cc(F)ccc3O)cnc2NC1=O`, the cytotoxicity is -2.9%.
On to `Nc1nonc1C(=O)NCCNCc1cc(Br)ccc1OCc1ccc(F)cc1`, for which the cytotoxicity was 21.8%.
On to `CCOCc1nnc(NC(=O)c2ccc(OC)cc2)s1`, for which the cytotoxicity was 7.7%.
For `Cc1nc2c(cnn2-c2ccccc2Cl)c(=O)n1-c1ccc(N2CCC(C)CC2)cc1` the value was 0.5%; for `O=C1CC(c2cccs2)c2cc3c(cc2N1)OCCO3` (centres undefined), -3.6%; for `CCc1cccc(CC)c1NC(=O)CSc1nnc(C(C)C)n1CC`, 0.9%.
Then `O=C(c1ccccc1F)N1CCN(c2cccc(C(F)(F)F)c2)CC1`, with -6.8%; and `Cn1c(/C=C/c2ccc([N+](=O)[O-])o2)nc2ccccc2c1=O`, with 85.1% (active).
